# Experimental data published in PubChem BioAssay.
# Several values for one entry are separate records, joined by “and”; a condition that tells them apart may be missing. Identical values can stand only once. For some assays here: Potency and affinity values are given separately. A structure can be active in one record and inactive in another. Activity calls are given as the source filed them.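 Rule for the calls, unless noted: active = thallium flux through the channel raised or lowered by more than 3 SD from vehicle-only wells, actives on both sides; inactive = the rest.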
# Legend:
# [1] = polyglutamine-triggered caspase-3 activation inhibitors, cell-based (AID 1583); conditions: polyglutamine-induced caspase-3 activation, cell assay; stronger effect = higher value;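 tested at 10 µM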
# [2] = suppressors of polyQ aggregation in yeast, 75Q-TubU reporter (AID 1593); conditions: Yeast 75Q polyglutamine aggregation reporter
# [3] = rescue of polyQ-huntingtin neuronal dysfunction in worms, whole organism, C. elegans mechanosensory neurons, N-terminal huntingtin (AID 1599); conditions: touch response, stronger effect = higher value
# [4] = inhibitors of mitochondrial cytochrome c release, biochemical, purified mitochondria (AID 1603); conditions: stronger effect = lower value;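 note: mouse liver mitochondria challenged with calcium chloride; signal normalized to the plate average as 100%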
# [5] = inhibitors of polyQ protein aggregation (AID 1604); conditions: polyglutamine-induced protein aggregation inhibition assay; stronger effect = higher value; tested at 2.5 µM
# [6] = enhancers of glutamate uptake in motor neurons, MN-1 cell line (AID 1612); conditions: MN-1 motor neuron cells, stronger effect = higher value;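 note: tested at 1 µM final; 0% = mean of DMSO vehicle wells on each plate; positive means more glutamate uptake than control and negative means less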
# [7] = suppressors of polyglutamine aggregation in yeast, 75Q-TubH (AID 1616); conditions: S. cerevisiae 75Q-TubH polyglutamine aggregation suppression; stronger effect = higher value
# [8] = hESC survival regulators, cell-based (AID 493140; call rule not given here;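 note: cells exposed to compounds for four days before counting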); conditions: human embryonic stem cell survival screen; stronger effect = higher value
# [9] = system: Hepatitis C virus NS3 helicase; assay: HCV NS3 helicase inhibitors, primary screen, biochemical, fluorescence polarization, LOPAC1280 library (AID 687035; in the data active = inhibition above about 37%); conditions: Purified HCV NS3 helicase, Cy5-dT15 ssDNA binding fluorescence polarization; stronger effect = higher value; concentration not given here
# [10] = Cy5 fluorescence interference with SSB-bound oligo, artefact control for HCV NS3 helicase inhibitor project, biochemical, NIH Clinical Collection, E. coli SSB (AID 743268; call rule not given here)
# [11] = modulation of C. elegans fzo-1 (AID 1259413; call rule not given here;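 note: fzo-1 mutant C. elegans worms in liquid wells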); conditions: C. elegans fzo-1 modulator screen, mean read-out; stronger effect = higher value
# [12] = viability rescue of complex I mutant cybrids, primary screen, cell-based, galactose medium, ATP luminescence (AID 1645843;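 active = z-score of at least 1.8 in each of two replicates, scored against plate mean and spread of sample wells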;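 note: positive z means more ATP and so rescue of galactose-driven cybrid death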); conditions: complex I mutant cybrid cells, 72 h, stronger effect = higher value
# [13] = system: R275C; assay: modulators of BK channel variants, profiling panel, selectivity assay, cell-based, U2OS BacMam, thallium flux, beta subunits (AID 1259406); conditions: at 30 µM;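 note: initial slope of Thallos dye fluorescence rise after thallium is added; log ratio against the mean of 0.3% DMSO vehicle wells on the same plate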
# [14] = system: R275C/beta1; assay: as above; conditions: at 30 µM
# [15] = system: R275C/beta2Delta; assay: as above; conditions: at 30 µM
# [16] = liver-stage malaria parasite growth inhibition, primary screen, cell-based, HepG2, luciferase luminescence, HepG2 viability (AID 624349; in the data active = parasite load remaining mostly below about 12%, no sharp cut-off; inactive = mostly above about 10%;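 note: 100% = mean of DMSO negative control wells on the same plate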); conditions: P. berghei liver stage in HepG2, luciferase luminescence, concentration not given here; parasite load remaining: stronger effect = lower value; viability: measured here: HepG2 viability without parasites
# [17] = system: F380Y/beta1; assay: modulators of BK channel variants, profiling panel, selectivity assay, cell-based, U2OS BacMam, thallium flux, beta subunits (AID 1259406); conditions: at 30 µM;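 note: initial slope of Thallos dye fluorescence rise after thallium is added; log ratio against the mean of 0.3% DMSO vehicle wells on the same plate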
# [18] = system: F380Y/beta4; assay: as above; conditions: at 30 µM
# [19] = system: R275C/beta4; assay: as above; conditions: at 30 µM
# [20] = system: R275C/Slo1WT/beta2; assay: as above; conditions: at 30 µM
structure (smiles),measurement,setting,value
CN1CCN(CCCN2c3ccccc3Sc3ccc(C(F)(F)F)cc32)CC1,inhibition,[1],-8.73%
same,score,[2],1.12
same,rescue above control,[3],0
same,cytochrome c release ratio,[4],2.01
same,inhibition of aggregation,[5],65.5%
same,glutamate uptake change,[6],16.2%
same,aggregation suppression score,[7],1.63
same,survival,[8],1.83 (inactive)
same,inhibition,[9],-6% (inactive)
same,fluorescence ratio,[10],0.87 (inactive)
same,mean signal,[11],265 (inactive)
same,z-score,[12],-1.38 (inactive) and -1.44 (inactive) and -1.35 (inactive)
same,log fold change Tl+ flux,[13],-0.157 (active)
same,log fold change Tl+ flux,[14],0.287 (active)
same,log fold change Tl+ flux,[15],-0.0448 (inactive)
COc1ccccc1N1CCN(CCCNc2cc(=O)n(C)c(=O)n2C)CC1,survival,[8],5.83 (inactive)
same,parasite load remaining,[16],53.4% (inactive) and 119% (inactive) and 80.7% (inactive)
same,viability,[16],95.1% and 83.4% and 78.9%
same,inhibition,[9],-4% (inactive)
same,fluorescence ratio,[10],0.99 (inactive)
same,mean signal,[11],262 (inactive)
same,z-score,[12],0.56 (inactive) and 1 (inactive) and -0.025 (inactive)
same,log fold change Tl+ flux,[13],-0.0421 (inactive)
same,log fold change Tl+ flux,[14],0.0413 (inactive)
same,log fold change Tl+ flux,[15],0.0288 (inactive)
CC(=O)S[C@@H]1CC2=CC(=O)CC[C@]2(C)[C@H]2CC[C@@]3(C)[C@@H](CC[C@@]34CCC(=O)O4)[C@H]12,survival,[8],17.9 (inactive)
same,fluorescence ratio,[10],0.99 (inactive)
same,z-score,[12],-0.25 (inactive) and 0.65 (inactive)
same,log fold change Tl+ flux,[17],0.0461 (inactive)
same,log fold change Tl+ flux,[18],-0.0243 (inactive)
same,log fold change Tl+ flux,[13],0.0437 (inactive)
same,log fold change Tl+ flux,[14],0.0449 (inactive)
same,log fold change Tl+ flux,[15],0.0485 (inactive)
same,log fold change Tl+ flux,[19],0.0567 (inactive)
same,log fold change Tl+ flux,[20],0.0564 (inactive)
Cc1c(OCC(F)(F)F)ccnc1CS(=O)c1nc2ccccc2[nH]1 (centres undefined),inhibition,[1],-8.62%
same,score,[2],0
same,rescue above control,[3],4.9
same,cytochrome c release ratio,[4],0.73
same,inhibition of aggregation,[5],29.4%
same,glutamate uptake change,[6],-0.46%
same,aggregation suppression score,[7],-0.00244
same,survival,[8],14.6 (inactive)
same,inhibition,[9],-2% (inactive)
same,fluorescence ratio,[10],0.95 (inactive)
same,mean signal,[11],250 (inactive)
same,z-score,[12],-1.12 (inactive) and -0.8 (inactive) and -0.405 (inactive)
CC(=O)OCC(=O)[C@@]1(O)CC[C@H]2[C@@H]3CCC4=CC(=O)CC[C@]4(C)[C@H]3C(=O)C[C@@]21C,parasite load remaining,[16],71.9% (inactive)
same,viability,[16],95.8%
same,inhibition,[9],-3% (inactive)
same,fluorescence ratio,[10],1.07 (inactive)
same,z-score,[12],0.82 (inactive) and 2.46 (active)
same,log fold change Tl+ flux,[17],0.0066 (inactive)
same,log fold change Tl+ flux,[18],-0.0455 (inactive)
same,log fold change Tl+ flux,[13],0.0275 (inactive)
same,log fold change Tl+ flux,[14],-0.0466 (inactive)
same,log fold change Tl+ flux,[15],-0.00407 (inactive)
same,log fold change Tl+ flux,[19],-0.00976 (inactive)
same,log fold change Tl+ flux,[20],0.0162 (inactive)
